The supplement of paper PMC6555819

Key:
Experiment in all cases: PBM binding z-score (relative to random genomic background probes); higher = stronger binding; sequences stand for … in GC…GCGATTGACAGCGTAGAATGAAGG
[1] = tested on: PPARg:RXRa DBDmut IVT, anti-RXR (DBD mutation: RXRa K156A/R161A, NR concentration 270 nM, RXRa partner concentration 90 nM)
Outline: (§1)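 On custom Agilent 4×180K arrays, double-stranded probes with 34-nt variable regions carried direct-repeat seeds, single-nucleotide variants, half-site ablations or random human genomic background. Ligand-free nuclear receptor dimers were applied for 1 h, and binding was read with antibodies against each partner (one per run). Binding z-scores come from regression-normalized fluorescence, with the random background probes as reference.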

[2] = tested on: PPARg:RXRa IVT, anti-PPARg (NR concentration 270 nM, RXRa partner concentration 90 nM)
Outline: as §1

[3] = tested on: PPARg DBDmut:RXRa IVT, anti-PPARg (DBD mutation: PPARg1 K132A/R137A, NR concentration 270 nM, RXRa partner concentration 90 nM)
Outline: as §1

[4] = tested on: PPARg DBDmut IVT, anti-PPARg (DBD mutation: PPARg1 K132A/R137A, NR concentration 270 nM)
Outline: as §1

[5] = tested on: PPARg homodimer (NR concentration 180 nM)
Outline: as §1

[6] = tested on: PXR:RXRa (NR concentration 270 nM, RXRa partner concentration 90 nM)
Outline: as §1

[7] = tested on: PXR homodimer (NR concentration 270 nM)
Outline: as §1

[8] = tested on: RARa:RXR (NR concentration 270 nM, RXRa partner concentration 90 nM)
Outline: as §1

[9] = tested on: RARa homodimer (NR concentration 270 nM)
Outline: as §1

[10] = tested on: RARb:RXRa (NR concentration 270 nM, RXRa partner concentration 90 nM)
Outline: as §1

| Sequence | PBM binding z-score [1] | PBM binding z-score [2] | PBM binding z-score [3] | PBM binding z-score [4] | PBM binding z-score [5] | PBM binding z-score [6] | PBM binding z-score [7] | PBM binding z-score [8] | PBM binding z-score [9] | PBM binding z-score [10] |
| --- | --- | --- | --- | --- | --- | --- | --- | --- | --- | --- |
| CGAACTAGGTCAAGGGCAGTGAATCTCCGCACGC | 7.67 | 8.29 | 1.07 | 0.971 | 1.46 | 1.14 | -0.131 | 1.86 | -0.096 | 4.13 |
| CAGCCTAGGTCAGGGCCAGTAAAGGAGGAACGTT | 1.26 | 1.51 | -1.63 | -1.14 | 0.652 | 0.328 | -0.795 | 1.08 | 0.335 | 3.49 |
| CAAACTAGGTTACGAAAGGTCAAAGTCGAATGAC | 7.07 | 7.68 | 2.53 | 2.93 | 4.81 | 6.22 | 1.73 | 6.69 | 3.24 | 4.82 |
| GCTCGGAGGACACGGTCAGAGCTTTGTCCGTAGA | -0.213 | -0.07 | -1.69 | -1.2 | -0.679 | -0.581 | -1.34 | -0.541 | -1.26 | 2.09 |
| ATCTCTAGGTAACCAAGTTCAGTGTATGCCGAAC | 3.75 | 3.04 | 0.877 | 1.39 | 0.882 | 1.9 | 1.95 | 0.828 | 1.09 | 1.08 |
| CTCGAACGGTCGGTTGAGGTGAGTATACGGATAA | -0.509 | -0.343 | -0.772 | -0.429 | -1.41 | -0.224 | -0.776 | 0.779 | -1.48 | 0.604 |
| ACTATTAGTAGACTTAGGGCAACCGATACGACGC | 0.187 | 0.601 | 0.838 | 1.02 | 0.603 | 0.0648 | 0.218 | 0.0539 | 0.917 | 0.609 |
| TCTTGTTGGTCAAAGGTCACACACTCGAAATGCG | 3.64 | 5.98 | 1.27 | 1.91 | 4.88 | 5.9 | 1.75 | 7.15 | 3.44 | 5.25 |
| CGTCCAAGGTCAAGGTCAGCGAAAGAGACTCGAA | 3.83 | 4.71 | 0.201 | -0.753 | 3.43 | 4.67 | 0.58 | 4.95 | 0.668 | 5.52 |
| CCGACTGGGGCATAAGGTAACCATAAGCCAGCCC | 2.94 | 2.7 | -0.714 | -0.986 | 0.375 | -0.534 | -0.805 | 0.0245 | -0.0601 | 0.594 |
| ATATGTAGGTTCTCGGGTCATTCAGTTTGCGCAT | 4.81 | 4.65 | 1.63 | 2.01 | 1.96 | 4.05 | 8.95 | 3.37 | 1.01 | 2.15 |
| AGTCAACGTTCACTAGGTAACGTAAGATTCAGCT | 2.07 | 2.83 | 0.496 | 0.783 | -0.0596 | -0.163 | -0.41 | -0.184 | -0.305 | 0.64 |
| CCAGACAGGTGAGAGGGTAACTCAGCCTCGATTA | 0.762 | 1.58 | -0.651 | -0.852 | 0.818 | -0.0811 | -0.117 | 0.443 | 0.0595 | 0.951 |
| TCTTGTAGATCAACAGGAGGTTAAGACAGATCGA | 1.59 | 0.984 | 0.978 | 0.46 | -0.0911 | 0.727 | -0.273 | 0.694 | 0.154 | 0.534 |
| AGTCAAGGTTCACTAGGTAACGTAAGATTCAGCT | 2.7 | 4.17 | 0.684 | 1.3 | 1.04 | 1.83 | 0.833 | 1.9 | -0.0473 | 2.75 |
| CCTACTGGGCCAAAGGTCATTGATTCCAATGCTC | 5.22 | 7.01 | 0.541 | 0.177 | 3.56 | 5.31 | 2.33 | 6.35 | 1.33 | 4.46 |
| CGTCCAAGGTCAGAGAAGTCAGTGAATGCCGAGT | 2.46 | 2.18 | -0.292 | -0.903 | 1.38 | 2.55 | 0.728 | 2.86 | 0.262 | 4.68 |
| TCTAGTTGGTCACGGAGGTCACACAGGACGGGTA | 2.41 | 4.28 | 0.872 | -0.126 | 3.68 | 4.78 | 3.02 | 4.72 | 1.58 | 3.98 |
| CCGAGTAGGTTATGGGGCATCCAGGCAACGGTGA | 2.41 | 3.47 | 0.134 | -0.392 | 0.993 | -0.0112 | -0.414 | 0.287 | 0.0576 | 0.965 |
